Bioassay records (PubChem)
Rows were chosen to be rich in hits. Some 3.3% of all compounds tested hit in one or more screens of this group.
FAK inh – FAK kinase inhibitors, primary screen, biochemical; Focal adhesion kinase 1 (Homo sapiens), Q05397; biochemical FAK kinase activity assay; inhibition, %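 (tested at 7 µM)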; actives 0.84% (n = 97,000); AID 727, 2007;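 note: 0% = DMSO and 100% = reference compound high control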
Smad3 FoxH1 inh – Smad3/FoxH1 peptide binding inhibitors, primary screen, biochemical, TR-FRET; Mothers against decapentaplegic homolog 3 (Homo sapiens), P84022; TR-FRET Smad3/Dy647-FoxH1 peptide binding, europium anti-His; inhibition, % at 25 µM; actives 0.29% (n = 88,000);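 active = compounds that reduce the energy-transfer binding signal between the protein and its labelled peptide by more than half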;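 note: 0% = Smad3 plus labelled peptide maximal FRET and 100% = peptide-only background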
ERa SRC1 pot – enhancers of ERα–SRC-1 coactivator binding, primary screen, biochemical, TR-FRET, ERα LBD, low estradiol | TR-FRET ERalpha-LBD/SRC-Cy5 coactivator binding, 2 h; 100 = basal binding, no effect | actives 1.3% (n = 86,000) | coactivator binding (% of control), % at 25.6 µM | AID 639, 2007; in the data active = activity above about 200%;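 note: binding measured in presence of low estradiol as agonist stimulus; 0% = peptide alone without receptor and 100% = receptor with peptide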
Target sequence (P03372 whole entry, looked up, the tested form may be a part): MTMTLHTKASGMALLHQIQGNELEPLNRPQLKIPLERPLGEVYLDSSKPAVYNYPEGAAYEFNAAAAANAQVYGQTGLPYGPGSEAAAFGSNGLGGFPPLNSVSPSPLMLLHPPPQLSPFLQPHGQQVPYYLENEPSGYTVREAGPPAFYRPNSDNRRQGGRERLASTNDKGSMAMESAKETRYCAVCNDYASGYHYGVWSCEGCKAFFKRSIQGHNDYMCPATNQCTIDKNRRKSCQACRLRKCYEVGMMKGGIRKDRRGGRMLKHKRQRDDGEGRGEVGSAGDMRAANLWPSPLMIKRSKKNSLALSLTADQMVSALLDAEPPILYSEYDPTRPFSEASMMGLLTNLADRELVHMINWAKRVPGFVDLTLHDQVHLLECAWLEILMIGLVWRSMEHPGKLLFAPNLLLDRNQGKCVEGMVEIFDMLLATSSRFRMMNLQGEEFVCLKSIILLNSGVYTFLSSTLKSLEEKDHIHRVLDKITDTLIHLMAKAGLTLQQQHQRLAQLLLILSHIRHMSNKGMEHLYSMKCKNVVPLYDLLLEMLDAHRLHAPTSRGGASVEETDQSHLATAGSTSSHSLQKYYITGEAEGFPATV
ERa SRC1 inh – ERα–SRC-1 coactivator interaction inhibitors, primary screen, biochemical, TR-FRET, ERα LBD, estradiol-bound. Estrogen receptor (Homo sapiens), P03372. TR-FRET ER-alpha LBD / SRC-1 peptide. inhibition, % at 25.6 µM. actives 1.7% (n = 86,000); in the data active = inhibition above about 50%;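 note: 0% = receptor plus peptide control and 100% = peptide only without receptor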
ERb coact inh – inhibitors of ERβ-SRC1 coactivator interaction, primary screen, biochemical, TR-FRET, ERβ LBD, SRC-1 peptide; Estrogen receptor beta (Homo sapiens), Q92731; TR-FRET ER-beta LBD / SRC1-Cy5 peptide binding; receptor agonist-loaded with 1 µM estradiol; actives 1.3% (n = 86,000); inhibition, % at 25.6 µM;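 active = compounds whose percent inhibition of the receptor-coactivator binding signal exceeds about 50% in the single-dose screen, limit read from the data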;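 note: 0% = receptor plus peptide wells without compound and 100% = peptide-only wells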
FAK inh confirm – FAK kinase inhibitors, retest, confirmation, biochemical | FAK kinase biochemical inhibition assay | shares compounds with FAK inh | AID 794, 2007 | actives 28% (n = 750) | inhibition, % at 7 µM
* marks the source's active call; other numbers are inactive results; . = not tested or not shown; [ ] = remark or other dose. Cut-off read from the data, not from the text of the source, unless noted: active = inhibition above about 19%; inactive = the rest.

SMILES | FAK inh | Smad3 FoxH1 inh | ERa SRC1 pot | ERa SRC1 inh | ERb coact inh | FAK inh confirm
COc1ccc2c(c1)nc(SCC(=O)c1cccs1)n2C | -5.9 | . | . | . | . | .
CCOC(=O)c1c(C)c(C)n2c1NC(=O)C2 | . | 9.2 | . | . | . | .
O=c1cc2[nH]c3ccccc3c(=O)n2nc1-c1ccccc1 | -1.1 | . | . | . | . | .
c1ccc(-c2cc(-c3cc(-c4ccccn4)[nH]n3)n[nH]2)nc1 | . | 6.8 | . | . | . | .
O=C(CSc1nc2ccccc2c(=O)n1Cc1ccco1)N1CCCCCC1 | 36.0* | -3.3 | 105.9 | 14.2 | 2.7 | 9.6
O=C(NCc1ccccc1)N(Cc1nc2ccccc2c(=O)[nH]1)C1CCCC1 | 3.9 | 33.0 | 99.9 | 8.4 | 2.1 | .
O=C(C1COc2ccccc2O1)N1CCc2ccccc21 (stereo not given) | 24.1* | 12.1 | 344.8*[fluorescence artefact?] | 21.1 | 33.8 | 7.1
C[C@H](CCC(=O)O)[C@H]1CC[C@@]2(C)[C@@H]3C(=O)C[C@H]4C(C)(C)[C@@H](O)CC[C@]4(C)[C@H]3C(=O)C[C@]12C | . | -11.3 | . | . | . | .
CC(CCN)(CCN)[N+](=O)[O-] | . | -12.8 | . | . | . | .
COc1ccccc1NC(=O)Cn1nnc(-c2ccccc2NC(=O)c2ccco2)n1 | 26.8* | 1.8 | 84.1 | -38.4 | 16.0 | 14.9
CCc1ccc(CNc2ccc(O)cc2)cc1 | 56.3* | 2.4 | 70.7 | 26.2 | 55.5*[fluorescence artefact?] | 3.6
Cc1cccc(C(=O)NNC(=O)c2cc3cc4ccccc4nc3s2)c1 | -0.3 | . | . | . | . | .
CCOC(=O)c1cnc2ccc(C)cc2c1Sc1ccccc1 | 22.1* | . | . | . | . | 2.5
Cc1ccc(NC(=O)CSc2nc3ccccc3c3nc(CCc4c(C)n[nH]c4C)nn23)cc1F | 21.1* | 44.2 | 142.0 | 53.6*[fluorescence artefact?] | 26.0 | 11.5
CN(C)C(=O)C1CCN(Cc2c[nH]c3ccccc23)CC1 | . | 12.0 | . | . | . | .
CC1CCCC(C)N1C(=O)Cn1cc(/C=C2/C(=O)Nc3ccccc32)c2ccccc21 (stereo not given) | 4.6 | -2.5 | 99.8 | -5.2 | -0.5 | .
COc1ccccc1NC(=O)Cn1nnc(-c2ccccc2NC(=O)c2cccs2)n1 | 20.9* | 12.9 | 338.9*[fluorescence artefact?] | -15.2 | -4.6 | 13.1
COc1ccc2nc(-c3ccc(N)cc3)[nH]c2c1 | 2.4 | 7.8 | 97.9 | 1.4 | 10.2 | .
CC(C)(C)NC[C@@H](O)c1ccc(O)c(CO)n1 | . | 14.3 | . | . | . | .
Cc1cc2c(C)nc(-c3ccccc3)nc2o1 | 25.1* | 0.3 | 119.5 | -4.0 | -4.3 | -1.0
O=C1O[C@@H]([C@H](O)[C@H](O)[C@H](O)CO)[C@@H](O)[C@@H]1O | . | 6.0 | . | . | . | .
O=C(O)CSc1nnnn1-c1ccc2c(c1)OCCO2 | -1.7 | . | . | . | . | .
C[N+](C)(C)[C@@H](C1=CCCC1=O)c1ccccc1 | . | 43.7 | . | . | . | .
COc1ccc(Cc2nn3c(-c4ccccc4OC)nnc3s2)cc1 | . | -1.8 | 93.1 | -10.2 | -4.1 | .
N#C[C@H](C(=O)O)C(c1c(Cl)cccc1Cl)[C@H](C#N)C(=O)O | . | 14.1 | . | . | . | .
SMILES | FAK inh | Smad3 FoxH1 inh | ERa SRC1 pot | ERa SRC1 inh | ERb coact inh | FAK inh confirm
Cc1nn(-c2ccccc2)c(Cl)c1/C=N/Nc1ccc(S(=O)(=O)Nc2ccccc2C(=O)O)cc1[N+](=O)[O-] | 19.0* | 8.7 | 23.1 | 89.2* | 64.0* | 5.4
CC(C)C(C(=O)O)N1C(=O)/C(=C/C=C/c2ccco2)SC1=S (stereo not given) | 87.9* | . | . | . | . | 17.1
S=C(Nc1ccc2cn[nH]c2c1)Nc1ccc2cn[nH]c2c1 | . | 45.1 | . | . | . | .
O=C(Nc1cccc(-c2nc3ccccc3[nH]2)c1)c1cccc(NC(=O)c2ccco2)c1 | 71.0* | -5.3 | 192.5 | 70.0*[fluorescence artefact?] | 68.5*[fluorescence artefact?] | 61.7*
O=C(NNC(=O)c1cc2cc3ccccc3nc2s1)c1cccc(Cl)c1 | 30.3* | . | . | . | . | 4.8
NNC(=O)Cn1c(SCc2ccccc2)nc2ccccc21 | -1.6 | 3.2 | 114.7 | 1.6 | -2.5 | .
COC(=O)[C@@H]1O[C@H](SCCN)[C@@H](O)[C@H](O)[C@H]1O | . | 39.0 | . | . | . | .
O=C(Oc1ccccc1)c1c(Cl)cccc1P(=O)(O)O | 76.2* | -8.2 | 104.3 | -3.3 | -7.5 | 58.2*
CCOC(=O)c1c(N)sc2c(O)c(Br)ccc12 | 18.9* | -1.3 | 80.8 | -1.3 | 12.0 | 0.6
CCNc1nc(N)c(C(=O)c2ccc(Cl)s2)s1 | 19.3* | -2.2 | 98.2 | -21.8 | 8.9 | 4.3
CC(C)c1cc(C(N)=O)c(NC(=O)C2CCC2)s1 | 24.0* | 9.3 | 96.8 | -15.7 | -11.9 | 11.5
CCC(=O)Nc1nnc(Sc2ccc(N(C)C)cc2)s1 | 20.6* | . | . | . | . | 1.5
Oc1cccc(Nc2ncnc3ccccc23)c1 | 22.6* | -1.6 | 101.3 | -3.1 | 13.4 | 7.2
O=[N+]([O-])c1cccc(/C=C/c2nc3ccc([N+](=O)[O-])cc3[nH]2)c1 | 34.5* | . | . | . | . | 20.8*
O=C(Oc1ccccc1Cl)c1ccccc1P(=O)(O)O | 72.2* | -1.8 | 98.3 | 4.6 | 9.8 | 68.4*
CC1=NNC(=S)NCCCN2CCN(CCCNC(=S)NN=C(C)C=NNC(=S)NCCCN3CCN(CCCNC(=S)NN=C1)CC3)CC2 | . | 19.4 | . | . | . | .
CCCSC1=N/C(=C\c2ccsc2)C(=O)S1 | -1.0 | . | . | . | . | .
CCc1nc(NCc2cccnc2)c2oc3ccccc3c2n1 | 20.2* | -16.8 | 99.6 | -3.1 | -0.7 | 5.4
CC(=O)NCCCc1c[nH]c2ccc(Cl)cc12 | 0.8 | 9.3 | 113.6 | -19.7 | 1.1 | .
O=C1OCC(CO)(CO)N=C1NNc1ccc(Cl)c(Cl)c1 | -8.9 | . | . | . | . | .
CCOC(=O)c1cnc2cc(Cl)c(OC)cc2c1NCC1CCCO1 (stereo not given) | 20.2* | . | . | . | . | 5.6
O=C(CCNS(=O)(=O)c1cccs1)Nc1nccs1 | 83.2* | -4.1 | 124.2 | -6.5 | -4.0 | -0.6
COc1cc(C(=O)Nc2ccccc2-c2nnn(CC(N)=O)n2)cc(OC)c1OC | 2.1 | . | . | . | . | .
CCC(C)(C)n1nnnc1CN1CCN(C(c2ccccc2)c2ccccc2)CC1 | 2.0 | -9.8 | 85.2 | 16.8 | 22.0 | .
C=CCOc1ccc(/C=C/C(C)=N\O)cc1 | 19.8* | 0.9 | 144.1 | -38.6 | -47.1 | 5.3
